The text below walks through data of PubChem BioAssay (EPA / NIEHS).

The source made the active and inactive calls. How the source made its calls: active means hit-call score of the fitted dose curve at least 0.9, where 1 is the maximum; inactive means score below 0.9.

Common to all, as to conditions: mRNA level, 48 h; actives raise or lower the signal
Read-out in assay [1]: Interleukin 6 (IL6), IL6 (gene 3569)
In words: LTEA_HepaRG_IL6: Life Technologies and Expression Analysis (LTEA) Assay for Interleukin 6 (IL6) using HepaRG (AID 2283509). Summed up: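 Differentiated human HepaRG cells, plated 48 h then switched to serum-free induction medium, were exposed in duplicate for 48 h to eight half-log concentrations up to 100 uM in 0.5% DMSO. IL6 mRNA measured by qRT-PCR, normalized to ACTB/GAPDH/POLR2A.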

Read-out in assay [2]: Interleukin 6 Receptor (IL6R), IL6R (gene 3570)
In words: LTEA_HepaRG_IL6R: Life Technologies and Expression Analysis (LTEA) Assay for Interleukin 6 Receptor (IL6R) using HepaRG (AID 2283510). The procedure, abridged:
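Differentiated human HepaRG cells, plated 48 h then switched to serum-free induction medium, were dosed in duplicate for 48 h at eight half-log concentrations up to 100 uM in 0.5% DMSO. IL6R mRNA quantified by qRT-PCR, normalized to ACTB/GAPDH/POLR2A; bidirectional fit versus DMSO.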

Read-out in assay [3]: Potassium channel subfamily K member 1 (KCNK1), KCNK1 (gene 3775)
The experiment in a line: LTEA_HepaRG_KCNK1: Life Technologies and Expression Analysis (LTEA) Assay for Potassium channel subfamily K member 1 (KCNK1) using HepaRG (AID 2283511). The procedure, abridged:
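Differentiated human HepaRG cells in serum-free induction medium were exposed in duplicate for 48 h to 8 half-log concentrations up to 100 uM in 0.5% DMSO. KCNK1 mRNA was measured by TaqMan qRT-PCR, normalized to ACTB, GAPDH and POLR2A, and fitted bidirectionally versus DMSO.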

Read-out in assay [4]: Keratin 19 (KRT19), KRT19 (gene 3880)
In words: LTEA_HepaRG_KRT19: Life Technologies and Expression Analysis (LTEA) Assay for Keratin 19 (KRT19) using HepaRG (AID 2283512). The procedure, abridged: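 KRT19 transcript measured by TaqMan qRT-PCR, referenced to three housekeeping genes, after HepaRG cells received test chemicals for 48 h. Eight half-log concentrations, top 100 uM, 0.5% DMSO vehicle; increases and decreases both fitted.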

Read-out in assay [5]: JUN Transcription Factor, JUN (gene 3725)
In words: LTEA_HepaRG_JUN: Life Technologies and Expression Analysis (LTEA) Assay for JUN Transcription Factor using HepaRG (AID 2283513). Summed up:
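Differentiated HepaRG cells were exposed to chemicals for 48 h in serum-free induction medium, 8 concentrations from 100 uM in half-log steps, 0.5% DMSO vehicle, in duplicate. JUN mRNA was quantified by TaqMan qRT-PCR, normalized to ACTB, GAPDH, POLR2A.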

Read-out in assay [6]: Lipase C (LIPC), LIPC (gene 3990)
In words: LTEA_HepaRG_LIPC: Life Technologies and Expression Analysis (LTEA) Assay for Lipase C (LIPC) using HepaRG (AID 2283514). Summed up:
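Differentiated human HepaRG cells in serum-free induction medium were exposed in duplicate for 48 h to eight concentrations (top 100 uM, half-log steps, 0.5% DMSO). LIPC mRNA was quantified by TaqMan qRT-PCR, normalized to ACTB, GAPDH and POLR2A, with bidirectional fitting versus DMSO.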

Read-out in assay [7]: Lipoprotein lipase (LPL), LPL (gene 4023)
The experiment in a line: LTEA_HepaRG_LPL: Life Technologies and Expression Analysis (LTEA) Assay for Lipoprotein lipase (LPL) using HepaRG (AID 2283515). The procedure, abridged: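 Differentiated human HepaRG cells in serum-free induction medium were exposed in duplicate for 48 h to eight half-log concentrations (top 100 uM) in 0.5% DMSO. LPL mRNA was quantified by TaqMan qRT-PCR, normalized to ACTB, GAPDH and POLR2A.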

Read-out in assay [8]: MicroRNA 122 (MIR122), gene 406906
The experiment in a line: LTEA_HepaRG_MIR122: Life Technologies and Expression Analysis (LTEA) Assay for MicroRNA 122 (MIR122) using HepaRG (AID 2283516). Further: the transcript read is the microRNA miR-122. Summed up: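 Differentiated human HepaRG cells were exposed 48 h in serum-free induction medium to eight half-log concentrations (top 100 uM, 0.5% DMSO). Transcript level was measured by TaqMan qRT-PCR, normalized to ACTB, GAPDH and POLR2A, and fitted bidirectionally versus DMSO.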

Read-out in assay [9]: matrix metalloproteinase-10 (MMP10), MMP10 (gene 4319)
In words: LTEA_HepaRG_MMP10: Life Technologies and Expression Analysis (LTEA) Assay for matrix metalloproteinase-10 (MMP10) using HepaRG (AID 2283517). Summed up:
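HepaRG, collagen I, ~100,000 cells/well; serum-free induction medium; 48 h exposure, duplicate, 8-pt half-log to 100 uM, 0.5% DMSO. Readout: TaqMan qRT-PCR, normalized to ACTB/GAPDH/POLR2A; bidirectional fit vs DMSO.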

Read-out in another assay: MYC, MYC (gene 4609)
The experiment in a line: LTEA_HepaRG_MYC: Life Technologies and Expression Analysis (LTEA) Assay for MYC using HepaRG (AID 2283518). Summed up:
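MYC transcript changes, up or down relative to 0.5% DMSO, from TaqMan qRT-PCR normalized to three housekeeping genes. Human HepaRG cultures received chemicals for 48 h at eight half-log concentrations up to 100 uM, in duplicate.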

By AC50 is commonly meant the concentration at which the activity in the assay is half-maximal. Turning to `[N-]=[N+]=[N-]`, the AC50 in [1] was 93.6 µM (active); in assay [4], 64.8 µM (active); in [6], 81.1 µM (active); in assay [7], 72.3 µM (active); with MYC, MYC (gene 4609), 80 µM (active). Moreover, the result in [2], in assay [3], in assay [5], in assay [8] and in assay [9] was inactive.

As to `Cc1ccc([N+](=O)[O-])cc1C`, the molecule was called inactive in [1], in [2], in assay [3], in assay [4], in assay [5] and in [6]. Besides, the outcome in assay [7] is “inactive”; in [8], “inactive”; in assay [9], “inactive”; with MYC, MYC (gene 4609), “inactive”.

On to `CCC1(c2ccccc2)C(=O)N=C(O)NC1=O` (centres undefined), for which the result in assay [1], in assay [2], in [3], in assay [4], in assay [5] and in assay [6] was inactive. For the same molecule, the outcome is “inactive” in assay [7]; “inactive” in [8]; “inactive” in assay [9]; “inactive” in the assay with MYC, MYC (gene 4609).

Regarding `CCCCCCCc1ccc(O)cc1`, the result in assay [1], in [2], in assay [3], in [4], in [5] and in assay [6] was inactive. Also, the outcome was “inactive” in assay [7]; “inactive” in assay [8]; “inactive” in assay [9]; “inactive” with MYC, MYC (gene 4609).

Turning to `CSC(C)(C)C=NO`, the outcome in [1], in assay [3], in assay [4], in [5], in [6] and in assay [7] was inactive. Besides, the outcome is “inactive” in assay [8]; “inactive” in assay [9]; “inactive” in the assay with MYC, MYC (gene 4609).

In the case of `CCCCN(CCCC)SN(C)C(=O)Oc1cccc2c1OC(C)(C)C2`, the molecule was classed as inactive in assay [1], in assay [2], in assay [3], in assay [4], in [5] and in [6]. The outcome in assay [7] was “inactive”; in [8] it was “inactive”; in assay [9] it was “inactive”; with MYC, MYC (gene 4609), “inactive”.

Turning to `CCOc1ccc(C(C)(C)COCc2cccc(Oc3ccccc3)c2)cc1`, the result in [1], in [2], in [3], in assay [4], in assay [5] and in assay [6] was inactive. The outcome was “inactive” in assay [7]; “inactive” in [8]; “inactive” in [9]; “inactive” in the assay with MYC, MYC (gene 4609).

For `O=[N+]([O-])c1ccccc1`, the molecule was classed as inactive in [1], in assay [2], in assay [3], in [4], in [5] and in [6]. Also, the outcome in assay [7] is “inactive”; in assay [8] it was “inactive”; in [9], “inactive”; with MYC, MYC (gene 4609), “inactive”.

For `Nc1cc2c3c(c1)C(c1ccccc1)=N[C@@H](NC(=O)c1cccnc1)C(=O)N3CC2`, the outcome in assay [1], in assay [2], in assay [3], in assay [4], in [5] and in [6] was inactive. Besides, the outcome in assay [7] is “inactive”; in assay [8], “inactive”; in assay [9] it was “inactive”; with MYC, MYC (gene 4609) it was “inactive”.

With `CCOC(=O)c1ccccc1C(=O)OCC`, the result in assay [1], in [2], in assay [3], in assay [4], in assay [5] and in assay [6] was inactive. Besides, the outcome in assay [7] is “inactive”; in [8] it was “inactive”; in assay [9] it was “inactive”; with MYC, MYC (gene 4609) it was “inactive”.

Consider `Cc1ccc(N)cc1N`, for which the call in assay [1], in assay [2], in assay [3], in assay [4], in assay [5] and in assay [6] was inactive. Further, the outcome in assay [7] was “inactive”; in assay [8], “inactive”; in assay [9], “inactive”; with MYC, MYC (gene 4609) it was “inactive”.

As to `CCNc1nc(Cl)nc(NC(C)(C)C)n1`, the outcome in [1], in [2], in [3], in assay [5], in assay [6] and in [7] was inactive. The outcome in [8] is “inactive”; in assay [9], “inactive”; with MYC, MYC (gene 4609), “inactive”. The AC50 in [4] was 10.7 µM (active).

With `ClC1=C(Cl)C2(Cl)C3C(Cl)C(Cl)CC3C1(Cl)C2(Cl)Cl` (centres undefined), the molecule was called inactive in [1], in assay [2], in [3], in assay [4], in assay [5] and in assay [7]. Also, the molecule was called inactive in assay [8] and in assay [9]. Also, the AC50 in assay [6] is 43.7 µM (active); with MYC, MYC (gene 4609), 50 µM (active).

In the case of `CCCCN(CCCC)N=O`, the molecule was called inactive in assay [1], in assay [2], in assay [3], in assay [4], in assay [5] and in assay [6]. Besides, the outcome in [7] was “inactive”; in [8] it was “inactive”; in assay [9] it was “inactive”; with MYC, MYC (gene 4609), “inactive”.

Take `Nc1ccc2ccccc2c1`: the molecule was called inactive in assay [1], in [2], in assay [3], in [5], in assay [6] and in assay [7]. The result in [8] and in assay [9] was inactive. The AC50 in [4] is 5.98 µM (active); with MYC, MYC (gene 4609) it was 50 µM (active).

For `O=C(O)C(Cl)Cl`, the outcome in assay [1], in assay [2], in assay [3], in assay [4], in assay [5] and in assay [6] was inactive. For the same molecule, the outcome in assay [7] is “inactive”; in [8], “inactive”; in assay [9], “inactive”; with MYC, MYC (gene 4609), “inactive”.

As to `CCOS(=O)(=O)OCC`, the outcome in [1], in assay [2], in assay [3], in assay [4], in assay [5] and in assay [6] was inactive. For the same molecule, the outcome is “inactive” in assay [7]; “inactive” in assay [8]; “inactive” in assay [9]; “inactive” with MYC, MYC (gene 4609).

With `CCCCc1ccccc1`, the result in assay [1], in assay [2], in assay [3], in [4], in assay [5] and in assay [6] was inactive. In addition, the outcome was “inactive” in [7]; “inactive” in assay [8]; “inactive” in assay [9]; “inactive” with MYC, MYC (gene 4609).

Regarding `CCC(C)(C)c1ccc(O)cc1`, the molecule was called inactive in assay [1], in assay [2], in assay [3], in [4], in assay [5] and in [6]. Further, the outcome in assay [7] is “inactive”; in assay [8], “inactive”; in [9], “inactive”; with MYC, MYC (gene 4609), “inactive”.

As to `OCC1CO1` (centres undefined), the outcome in assay [1], in assay [2], in assay [3], in assay [4], in [5] and in [6] was inactive. In addition, the outcome in [7] was “inactive”; in assay [8] it was “inactive”; in assay [9] it was “inactive”; with MYC, MYC (gene 4609), “inactive”.

On to `Cc1ccc(O)cc1C`, for which the call in assay [1], in [2], in assay [3], in assay [4], in assay [5] and in [6] was inactive. Moreover, the outcome in [7] was “inactive”; in [8], “inactive”; in assay [9], “inactive”; with MYC, MYC (gene 4609), “inactive”.

In the case of `O=P1(N(CCCl)CCCl)NCCCO1` (centres undefined), the molecule was classed as inactive in assay [1], in assay [2], in assay [3], in assay [4], in assay [5] and in [6]. The outcome in [7] was “inactive”; in assay [8], “inactive”; in assay [9], “inactive”; with MYC, MYC (gene 4609), “inactive”.
